# Data taken from PubChem BioAssay (NCI).
# This is part of a sample that, as a whole, favours compounds with a hit. Of some 83,000 tested, about 20% had one in any assay.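 How to read the values: 0–100, growth inhibition (40 = 60% inhibited); 0, no net growth; -100 to 0, cell death (-40 = 40% of starting cells died; -100 = all dead).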 Values without a mark were called inactive. Calls of active or inactive are those of the source. Rule for the calls: active = growth percent below 10; inactive = the rest.
# Experiments:
# Experiment in all cases: NCI-60 one-dose screen, 48 h (100 = growth as untreated, 0 = no growth, -100 = all killed)
# Settings in all cases: 10 µM unless noted
# NCI-H23 lung = system: NCI-H23 lung
# NCI-H226 lung = system: NCI-H226 lung
# NCI-H322M lung = system: NCI-H322M lung
# HOP-62 NSCLC = system: HOP-62 NSCLC
# NCI-H460 lung = system: NCI-H460 lung
# HOP-92 NSCLC = system: HOP-92 NSCLC
# NCI-H522 lung = system: NCI-H522 lung
# A549/ATCC NSCLC = system: A549/ATCC NSCLC
# 786-0 renal = system: 786-0 renal
# COLO 205 colon = system: COLO 205 colon
# DU-145 prostate = system: DU-145 prostate
# K-562 leukemia = system: K-562 leukemia
# MALME-3M melanoma = system: MALME-3M melanoma
# MDA-MB-231 breast = system: MDA-MB-231 breast
# RXF 393 renal = system: RXF 393 renal
# SF-268 CNS = system: SF-268 CNS
# SF-295 CNS = system: SF-295 CNS
# SF-539 CNS = system: SF-539 CNS
# UACC-257 melanoma = system: UACC-257 melanoma
# M14 melanoma = system: M14 melanoma
SMILES,growth (NCI-H23 lung),growth (NCI-H226 lung),growth (NCI-H322M lung),growth (HOP-62 NSCLC),growth (NCI-H460 lung),growth (HOP-92 NSCLC),growth (NCI-H522 lung),growth (A549/ATCC NSCLC),growth (786-0 renal),growth (COLO 205 colon),growth (DU-145 prostate),growth (K-562 leukemia),growth (MALME-3M melanoma),growth (MDA-MB-231 breast),growth (RXF 393 renal),growth (SF-268 CNS),growth (SF-295 CNS),growth (SF-539 CNS),growth (UACC-257 melanoma),growth (M14 melanoma)
COc1ccc(NC(N)=NCCCOc2ccc(F)cc2)cc1,64.4%,91%,88.1%,74.2%,101%,80.8%,85.5%,73.1%,89.1%,-0.958% (active),48.5%,91.5%,96.6%,93.8%,104%,77.7%,70.9%,71.7%,25.4%,69.1%
O=c1[nH]nc(-c2ccccc2)c2sc3ncc(-c4ccc(Br)cc4)n3c12,61.6%,43.8%,72.3%,48.8%,33.8%,65.3%,-1.56% (active),82.9%,53%,37.2%,28.6%,16.1%,52.4%,69.1%,57.9%,51%,48.9%,41.3%,66%,42.3%
COc1cccc(-c2cc(C(=O)Nc3ccc(/C=C/c4ccc(OC5CCN(C)CC5)cc4)cc3)ccc2OC)c1,12.6%,76.2%,5.51% (active),-27.5% (active),-72.3% (active),11%,-46.3% (active),-34% (active),-95.2% (active),29.1%,-64.9% (active),-47.9% (active),51.3%,-60.5% (active),28.9%,-30.8% (active),-63% (active),8.18% (active),83.7%,-21.8% (active)
O=C(CCN1CCCC1)Nc1ccc2c(Nc3ccc(F)cc3)c3ccccc3nc2c1,-12.8% (active),42.7%,-14.6% (active),-12.5% (active),-66.4% (active),4.17% (active),-22.6% (active),-21.8% (active),-35.9% (active),-33.2% (active),-46% (active),0.179% (active),-90.1% (active),-17.2% (active),7.89% (active),16.3%,15.2%,-74.5% (active),-57.1% (active),-80.7% (active)
O=C(c1nc2ccccc2[nH]1)C1C(c2ccc(Br)cc2)C2CC3CCCC[C@H]3N2[C@@]12C(=O)Nc1cc(Cl)ccc12 (stereo not given in full),54.5%,51.8%,56.1%,62.4%,16.8%,52.1%,59.1%,33%,42%,21.8%,52%,25.3%,32%,41.6%,34%,42%,31.6%,56%,43.2%,26.9%
Oc1ccc(C(c2ccc(O)cc2)c2ccc(Br)cn2)cc1,-18.2% (active),-14% (active),-27.3% (active),77.5%,107%,-0.572% (active),42.6%,37.3%,89.7%,1.1% (active),47.4%,73.5%,99.3%,83%,-22% (active),104%,-17.1% (active),84.9%,91.3%,78.8%
ClC1=C(Br)C(Br)(Br)C(=C(Br)Br)C1(Br)Br,104%,93.6%,99%,121%,94.7%,94%,-25% (active),94.6%,109%,57.3%,104%,70.1%,94.1%,79.2%,94.3%,108%,115%,100%,87.6%,81.6%
N#C/C(=C\c1ccc(Cl)cc1)n1nnc2cc(F)c(F)cc21,30%,83.8%,33.9%,59.1%,-22.2% (active),5.41% (active),3.72% (active),32.8%,14.7%,8.61% (active),14%,11.5%,14.8%,11.9%,-18.6% (active),35.7%,86%,3.56% (active),27.7%,11.1%
N#Cc1c(NC(=O)NCc2ccccc2)sc2c1CCCCC2,37.5%,22.5%,44.9%,34.2%,0.445% (active),44.8%,12.1%,25.5%,26.3%,2.15% (active),3.54% (active),12.7%,44.7%,10.7%,-3.29% (active),41%,19.9%,-5.27% (active),61.6%,10.9%
O=C1c2ccc3c4c(ccc(c24)C(=O)N1CCCNCc1ccccc1F)C(=O)N(CCCNCc1ccccc1F)C3=O,-53% (active),-51.9% (active),-83.5% (active),-29.7% (active),-55.2% (active),-14.2% (active),-92.5% (active),-91.2% (active),-40.1% (active),-46% (active),-91.9% (active),-28.2% (active),-72.2% (active),-7.55% (active),-87.9% (active),-65.1% (active),-67.7% (active),-65.5% (active),-98.6% (active),-60.8% (active)
COc1cc(C2C3CC4CCCC[C@H]4N3[C@@]3(C(=O)Nc4cc(Cl)ccc43)C2C(=O)c2nc3ccccc3[nH]2)cc(OC)c1OC (stereo not given in full),75.1%,76.1%,88.3%,90.1%,42%,64.2%,68.2%,43.3%,67%,59.7%,80.5%,40.5%,56.6%,76.8%,51.1%,67.3%,45.5%,70.1%,61.6%,52%
O=C(Nc1ccccc1C(=O)N/N=C(\c1ccccc1)c1ccccn1)c1ccc(F)cc1,28.2%,27.4%,25.9%,12.6%,6.06% (active),69.1%,22.7%,15.6%,-8.12% (active),10.6%,23.5%,12.8%,35.6%,36.6%,37.2%,19.2%,20.9%,9.35% (active),2.87% (active),-23.3% (active)
COc1ccc(NC(=O)c2cc(NCc3cc(O)ccc3O)ccc2O)cc1,90.4%,97%,91.1%,101%,87.2%,106%,-0.814% (active),78.7%,107%,113%,97.4%,73.1%,108%,79.1%,91.2%,80.8%,115%,86.8%,76.3%,95.1%
Cc1cccc(NC(=O)Nc2ccc(-c3ccc4c(c3)NC(=O)/C4=C\c3ccc[nH]3)cc2)c1,61.6%,85.5%,89.8%,89.8%,26.3%,127%,85.3%,83.6%,103%,96.3%,96.4%,82.8%,105%,93%,102%,95.2%,66.1%,62.7%,102%,84.9%
CCNC(=O)Oc1ccc(/C(=C(\C)c2ccccc2)c2ccc(OCCN3CCCCC3)cc2)cc1,73.6%,92.2%,82.7%,59.4%,49.3%,73.4%,93.4%,56%,16.4%,6.41% (active),84.1%,6.5% (active),46.6%,70.7%,59.3%,68.1%,29.7%,24.3%,-26.4% (active),-2.47% (active)
CNCCn1c(=O)c2cc(OC)c(OC)cc2c2ccc3cc4c(cc3c21)OCO4,-18.1% (active),-98.8% (active),-14.5% (active),3.19% (active),-18.4% (active),-5.84% (active),-35.2% (active),-81.2% (active),-51% (active),-61.6% (active),5.52% (active),2.28% (active),-85.3% (active),0.962% (active),-76.1% (active),11.9%,6.74% (active),-30.4% (active),-76.3% (active),-50.5% (active)
